SMILES strings stand for the structures. Calls of active or inactive are those of the source.

For experiment [1], the system named is Human papillomavirus type 1a protein E7 (residues 44-93). The experiment can be described thus: HPV1a E7 fragment binders on microarrays, primary screen, biochemical, small-molecule microarray, residues 44-93, 635 nm fluorescence (AID 1108).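 Note: E7 fragment applied at 1 µg/mL in TBST for 1 h at 4 C; score combines spot fluorescence with its signal to noise ratio.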 The conditions noted are these: small-molecule microarray binding, fluorescence 635 nm; higher = more signal.
Experiment [2] can be described thus: modulators of HCV replicon luciferase signal, primary screen, HCV replication inhibitor project, Huh7 cells, luciferase reporter (AID 1109).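 Note: huh7 hepatoma cells harbouring a luciferase neomycin HCV replicon reporter; luciferase luminescence as measure of HCV replicon replication; test concentration not given here.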 The conditions noted are these: 48 h, higher = more signal.
The target in experiment [3] is Left-right determination factor 2 (Homo sapiens) (UniProt O00292). The experiment can be described thus: LEFTY2 binders on small-molecule microarrays, primary screen, biochemical, small-molecule microarray, 635 nm fluorescence scan (AID 1110). The conditions noted are these: LEFTY2 binding, higher = more signal.
Chain of Left-right determination factor 2 (Homo sapiens) (O00292 whole entry, looked up): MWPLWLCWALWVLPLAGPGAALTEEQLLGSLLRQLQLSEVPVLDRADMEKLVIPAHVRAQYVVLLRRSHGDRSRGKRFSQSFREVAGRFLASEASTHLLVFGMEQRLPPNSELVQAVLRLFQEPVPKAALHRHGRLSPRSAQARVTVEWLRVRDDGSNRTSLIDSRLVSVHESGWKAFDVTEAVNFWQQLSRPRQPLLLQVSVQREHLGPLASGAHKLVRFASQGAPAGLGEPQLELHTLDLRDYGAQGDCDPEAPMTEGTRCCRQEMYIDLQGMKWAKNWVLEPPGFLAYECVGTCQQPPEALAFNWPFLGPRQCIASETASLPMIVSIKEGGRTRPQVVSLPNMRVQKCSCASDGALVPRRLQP
Experiment [4] addresses Calmodulin-1 (Homo sapiens) (UniProt P0DP23). The experiment can be described thus: CALM1 binders on microarrays, EGTA buffer, profiling panel, biochemical, small-molecule microarray, Cy5-labelled CALM1 (AID 1111).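 Note: labelled calmodulin applied in Tris saline Tween buffer holding calcium plus EGTA and DTT.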 To be noted: Cy5-CALM1 binding fluorescence, higher = more signal.
The target is the same in experiment [5]. The experiment can be described thus: calcium-bound CALM1 binders on microarrays, profiling panel, artefact control for SMM control-protein annotation, biochemical, small-molecule microarray, Cy5-labelled CALM1, plus calcium (AID 1112).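 Note: score merges spot fluorescence with signal to noise from triplicate slides.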 The conditions noted are these: Cy5-CALM1 binding fluorescence, higher = more signal.
Experiment [6] is described as follows: small-molecule microarray binders of probe aWnt5a, primary screen, biochemical, biotinylated probe, 635/667 nm fluorescence (AID 1113).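 Note: score merges 667 nm fluorescence intensity with signal-to-noise per printed feature.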 The conditions noted are these: higher = more signal.
The nature of experiment [7]: small-molecule microarray binders of probe aShh, primary screen, biochemical, biotinylated probe, 635/667 nm fluorescence (AID 1114).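 Note: probe is biotin-labelled aShh protein from a stem cell growth factor screen; measures binding of labelled protein to compounds printed on the slide; score merges feature fluorescence at 667 nm with signal-to-noise.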 The conditions noted are these: higher = more signal.
The nature of experiment [8]: small-molecule microarray binders of probe aNog, primary screen, biochemical, biotinylated probe, 635/667 nm fluorescence (AID 1115).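 Note: probe is biotinylated aNog protein used at 0.15 µg/mL for 1 h at 4 C; z-score combines 667 nm fluorescence of each spot with its signal to noise.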 To be noted: higher = more signal.
Experiment [9] concerns the target Torsin-1A-interacting protein 1 (Homo sapiens) (UniProt Q5JTV8). The experiment can be described thus: LAP1 binders from COS7 cell lysate, primary screen, small-molecule microarray, 635/667 nm fluorescence (AID 1116). To be noted: COS7-hLAP1 lysate binding, 635 nm fluorescence, higher = more signal.
The target of experiment [10] is Alpha-bungarotoxin (Bungarus multicinctus) (UniProt P60615). Description: alpha-bungarotoxin binders on microarray, profiling panel, artefact control for SMM control protein annotation, biochemical, small-molecule microarray, Alexa647 label, 635/667 nm fluorescence (AID 1117). The conditions noted are these: alpha-BTX-A647 binding fluorescence, higher = more signal.
Chain of Alpha-bungarotoxin (Bungarus multicinctus) (P60615 whole entry, looked up): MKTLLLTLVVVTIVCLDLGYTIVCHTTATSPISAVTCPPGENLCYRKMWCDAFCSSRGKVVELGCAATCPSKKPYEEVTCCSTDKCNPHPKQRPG

Experiment [11] addresses Albumin (Bos taurus) (UniProt P02769). Description: bovine serum albumin binders on microarray, profiling panel, artefact control for SMM control protein annotation, biochemical, small-molecule microarray, Alexa647 label, 635/667 nm fluorescence (AID 1118).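 Note: score merges 667 nm emission intensity and signal-to-noise per printed compound spot.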 The conditions noted are these: BSA-A647 binding, fluorescence 635 nm, higher = more signal.
The nature of experiment [12]: small-molecule microarray binders of probe aXIP, primary screen, biochemical, NeuroSMM set, 635/667 nm fluorescence (AID 1119).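 Note: probe is the protein aXip251-270 applied at 1 µg/mL to compound-printed slides; binding of probe to printed compounds measured as 667 nm fluorescence plus signal to noise.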 The conditions noted are these: higher = more signal, called active from +8 up or from −8 down.
Experiment [13] can be described thus: small-molecule binders of probe aNOTCH3, primary screen, biochemical, small-molecule microarray, 635/667 nm fluorescence (AID 1120).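 Note: probe is a biotin-tagged antibody raised against NOTCH3 rather than NOTCH3 protein; score merges spot fluorescence near 667 nm with spot signal to noise.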 The conditions noted are these: higher = more signal.
A short description of experiment [14]: small-molecule binders of probe aNOTCH2, primary screen, biochemical, small-molecule microarray, 635/667 nm fluorescence (AID 1121).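 Note: score merges feature fluorescence read at 667 nm with its signal to noise.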 The conditions noted are these: higher = more signal.
In experiment [15] the target is Carbonic anhydrase 2 (Homo sapiens) (UniProt P00918). The experiment can be described thus: CAII small-molecule binders, profiling panel, biochemical, small-molecule microarray, Alexa647-labelled CAII (AID 1122). To be noted: CAII-A647 binding fluorescence, higher = more signal.
Experiment [16] can be described thus: COS7 lysate on small-molecule microarray, probe aHis, 635 nm (AID 1123).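 Note: z-score combines 667nm fluorescence intensity with signal-to-noise per printed compound spot.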 The conditions noted are these: COS7 cell lysate, fluorescence, higher = more signal.
The nature of experiment [17]: compound binding in COS7 lysate, probe aLAP1, primary screen, cell lysate, small-molecule microarray (AID 1124).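 Note: lysate comes from COS7 cells expressing LAP1 and is applied at 0.3 µg/mL; score merges spot fluorescence near 667 nm with signal-to-noise over triplicate slides.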 The conditions noted are these: probe aLAP1, fluorescence, higher = more signal.
Experiment [18] deals with Sam68 (KHDRBS1). Description: Sam68 small-molecule binders, primary screen, biochemical, small-molecule microarray, 635 nm fluorescence (AID 1125).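 Note: score merges 667 nm channel intensity with signal to noise over triplicate slides.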 The conditions noted are these: small-molecule microarray binding, higher = more signal.
In experiment [19] the test system is Chordin-like protein 2 (CHRDL2). Description: CHRDL2 small-molecule binders, primary screen, biochemical, small-molecule microarray, 635 nm fluorescence (AID 1126).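 Note: printed compound slides probed with Chrdl2 protein at 4 µg/mL for 1 h at 4 C; score merges 667 nm emission intensity with signal to noise over three replicate slides.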 The conditions noted are these: small-molecule microarray binding, fluorescence 635 nm; higher = more signal.
In experiment [20] the target is Concanavalin-A (Canavalia ensiformis) (UniProt P02866). The experiment can be described thus: ConA small-molecule binders, primary screen, artefact control for SMM control protein annotation, biochemical, small-molecule microarray, Alexa647 label, 635 nm (AID 1127).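 Note: z combines 667 nm emission intensity with signal-to-noise across three replicate slides.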 The conditions noted are these: ConA-A647 binding fluorescence, higher = more signal.
Chain of Concanavalin-A (Canavalia ensiformis) (P02866 whole entry, looked up): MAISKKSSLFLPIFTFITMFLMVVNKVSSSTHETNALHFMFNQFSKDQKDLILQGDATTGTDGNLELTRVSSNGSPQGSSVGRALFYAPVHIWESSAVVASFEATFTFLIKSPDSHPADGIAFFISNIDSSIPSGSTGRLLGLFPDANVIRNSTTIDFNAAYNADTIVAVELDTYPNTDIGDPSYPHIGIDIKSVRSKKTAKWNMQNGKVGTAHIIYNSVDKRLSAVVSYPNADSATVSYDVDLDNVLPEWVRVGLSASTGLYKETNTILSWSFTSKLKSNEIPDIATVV

Chain of Torsin-1A-interacting protein 1 (Homo sapiens) (Q5JTV8 whole entry, looked up): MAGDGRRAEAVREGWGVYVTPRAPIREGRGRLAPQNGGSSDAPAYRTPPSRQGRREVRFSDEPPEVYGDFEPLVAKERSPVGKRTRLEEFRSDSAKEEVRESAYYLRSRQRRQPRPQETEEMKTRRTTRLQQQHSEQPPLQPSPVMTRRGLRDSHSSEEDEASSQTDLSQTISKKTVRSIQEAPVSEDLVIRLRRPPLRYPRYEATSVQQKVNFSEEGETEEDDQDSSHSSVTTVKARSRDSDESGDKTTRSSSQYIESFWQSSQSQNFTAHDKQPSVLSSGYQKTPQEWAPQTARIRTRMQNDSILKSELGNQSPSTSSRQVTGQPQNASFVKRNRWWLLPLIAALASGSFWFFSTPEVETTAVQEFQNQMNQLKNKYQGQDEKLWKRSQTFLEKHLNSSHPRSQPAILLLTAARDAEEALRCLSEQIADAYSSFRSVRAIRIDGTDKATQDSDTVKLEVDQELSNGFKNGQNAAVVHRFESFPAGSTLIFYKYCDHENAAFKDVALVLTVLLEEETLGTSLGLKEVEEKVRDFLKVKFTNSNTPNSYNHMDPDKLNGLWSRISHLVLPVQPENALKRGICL
Chain of Albumin (Bos taurus) (P02769 whole entry, looked up): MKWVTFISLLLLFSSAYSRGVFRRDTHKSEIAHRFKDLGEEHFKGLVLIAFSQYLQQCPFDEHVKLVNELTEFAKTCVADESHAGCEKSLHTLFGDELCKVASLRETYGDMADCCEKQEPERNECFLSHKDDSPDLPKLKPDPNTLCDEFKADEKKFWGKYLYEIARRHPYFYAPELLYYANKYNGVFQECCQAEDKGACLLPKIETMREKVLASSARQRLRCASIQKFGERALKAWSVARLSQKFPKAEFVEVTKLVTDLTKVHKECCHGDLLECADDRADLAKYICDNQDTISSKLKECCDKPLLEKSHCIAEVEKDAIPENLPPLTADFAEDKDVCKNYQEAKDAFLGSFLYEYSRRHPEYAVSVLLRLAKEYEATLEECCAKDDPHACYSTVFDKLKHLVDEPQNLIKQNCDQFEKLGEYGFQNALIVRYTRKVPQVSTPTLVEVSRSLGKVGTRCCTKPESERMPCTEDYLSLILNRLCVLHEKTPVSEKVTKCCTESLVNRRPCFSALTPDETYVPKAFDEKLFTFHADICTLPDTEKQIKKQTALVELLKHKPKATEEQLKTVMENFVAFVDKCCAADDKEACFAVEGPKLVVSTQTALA

`CN(C)C(=O)[C@@]1(Cc2ccccc2N=[N+]=[N-])N=C(c2ccc(OCCCO)cc2)O[C@H]1c1ccccc1N=[N+]=[N-]`: the composite z-score in experiment [1] was 1.41; in [3] it was -0.121; in [4] it was 1.43; in [5] it was 0.859; in [6], -0.0403; in [7] it was 0.108. Further, the composite z-score in experiment [8] is 0.566; in [9], 1.29; in experiment [10], 1.6; in experiment [11], 0.89; in experiment [13] it was 0.277; in experiment [14], 0.083. Further, the composite z-score in experiment [15] was found to be 0.565; in experiment [16], 1.65; in [17], 0.372; in experiment [18] it was 1.33; in experiment [19] it was 0.325; in experiment [20] it was 0.819. Further, the z-score in experiment [2] is -2.28. Further, the composite Z-score in [12] was 0.167 (inactive).
`COC(=O)C(CC#Cc1ccc2c(c1)[C@]1(C(=O)N2)[C@H](c2ccc(O)cc2)N2[C@H](c3ccccc3)[C@H](c3ccccc3)OC(=O)[C@H]2[C@@H]1C(N)=O)C(=O)OC`: the composite z-score in experiment [1] was -0.863; in experiment [3], -0.91; in experiment [4], -1.27; in experiment [5], 0.842; in experiment [6], -0.202; in [7] it was -0.352. Moreover, the composite z-score was -0.263 in experiment [8]; -0.931 in [9]; -1.83 in [10]; -0.999 in [11]; -0.256 in experiment [13]; -0.118 in experiment [14]. Moreover, the composite z-score in experiment [15] is -0.669; in [16], -0.43; in experiment [17] it was -0.404; in experiment [18] it was -1.43; in experiment [19], -2.25; in experiment [20] it was -1.3. The z-score in experiment [2] was -0.32. For the same molecule, the composite Z-score in [12] is -0.421 (inactive).
For `O=C1C2C=CC(C(O)c3ccc(Br)cc3)N(Nc3ccccc3)C2C(=O)N1c1ccccc1` (stereo not given), the composite z-score in [1] was 0.699; in experiment [3] it was -0.853; in experiment [4], 0.863; in [5] it was 0.29; in [6], 0.0151; in experiment [7], 0.389. For the same molecule, the composite z-score in experiment [8] worked out at 1.26; in experiment [9], 0.661; in [10] it was 1.2; in [11] it was 0.875; in [13] it was 0.328; in experiment [14], 0.166. Further, the composite z-score in experiment [15] amounted to 0.652; in experiment [16] it was 1.76; in [17], 0.189; in [18], 0.668; in experiment [19], 0.527; in experiment [20] it was 0.722. Besides, the z-score in experiment [2] turned out to be 0.393. Also, in [12], the composite Z-score was -0.0127 (inactive).
Take `CN(C)CCCNC(=O)[C@@]1(Cc2ccccc2I)c2ccccc2C(=O)N(Cc2ccccc2Cl)[C@H]1c1ccc(CO)cc1`: the composite z-score was -0.93 in experiment [1]; -1.3 in experiment [3]; 1.48 in experiment [4]; 0.775 in [5]; 0.157 in experiment [6]; -0.12 in experiment [7]. The composite z-score in [8] is -0.784; in [9], 0.461; in [10], 1.27; in [11], 0.827; in [13], 0.175; in [14] it was 0.2. The composite z-score in experiment [15] was 0.522; in [16], 1.44; in [17], 0.507; in experiment [18], -0.035; in experiment [19], -1.09; in experiment [20], 1.09. Moreover, the z-score in experiment [2] was -3.47. Besides, the composite Z-score in experiment [12] is -0.175 (inactive).
On to `CC(C)c1ccc(NN2C(C(O)c3cccs3)C=CC3C(=O)N(c4ccccc4)C(=O)C32)cc1` (stereo not given), for which the composite z-score in experiment [1] is 1.4; in experiment [3], -0.0393; in [4], 2.29; in experiment [5], 0.795; in [6] it was 0.0364; in experiment [7], -0.304. Besides, the composite z-score in experiment [8] is 0.113; in experiment [9], 0.789; in experiment [10] it was 1.01; in experiment [11] it was 0.772; in experiment [13] it was 0.319; in experiment [14], -0.136. Moreover, the composite z-score was 0.76 in experiment [15]; 2.06 in experiment [16]; 0.665 in [17]; 1.31 in experiment [18]; -0.127 in experiment [19]; 1.13 in [20]. The z-score in experiment [2] was -0.531. For the same molecule, in experiment [12], the composite Z-score was 0.302 (inactive).
With `COC(=O)[C@@]1(Cc2ccccc2)[C@H]2c3cc(C(=O)N4CCCC4)n(CCO)c3C[C@H]2CN1C(=O)c1ccccc1`, the composite z-score came out at 0.34 in experiment [1]; 0.167 in experiment [3]; 2.71 in experiment [4]; 1.07 in [5]; 0.853 in [6]; 0.436 in experiment [7]. The composite z-score in [8] worked out at 0.922; in [9], 3.95; in [10], 1.48; in experiment [11] it was 1.03; in experiment [13], 1.37; in experiment [14] it was 0.853. The composite z-score in experiment [15] worked out at 0.841; in [16], 2.35; in experiment [17] it was 1.41; in experiment [18] it was 1; in [19], 0.443; in [20], 0.886. In addition, the z-score in experiment [2] was -1.02. For the same molecule, the composite Z-score in [12] was 1.61 (inactive).
